According to PubChem BioAssay AID1863 (Southern Research Specialized Biocontainment Screening …, 2009):
“And” between values parts separate entries of the source, which are not always exact repeats. Identical values can stand only once. Screen size: about 300,000 compounds; about 480 (0.16%) were called active.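 How the source made its calls: active means inhibition over 29.93%, a cutoff 3 SD above the screen mean, later confirmed by dose response; inconclusive means inhibition over 29.93% but no dose response follow-up; inactive means inhibition at most 29.93% or unconfirmed.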 These entries were drawn from the full list. Measured potencies and affinities stand elsewhere.

Test: PhoP-dependent GFP reporter repression – Salmonella Typhimurium, primary screen (AID 1863);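 further: 0% = low Mg2+ inducing control and 100% = high Mg2+ repressing control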
Settings: S. Typhimurium PhoP-regulated promoter GFP reporter, 4 h; at 50 µM; active compounds read high

inhibition, inactive:
CCCCCCn1ccc(=N)cc1 -2.46%
CCCCCCCCCCCCCCCCn1cc[n+](C)c1 22.9%
CCCC(=O)c1ccc(N2CCN(C(=O)OCC)CC2)c(F)c1 1.25%
O=C(N/N=C\c1ccc(-c2ccccc2[N+](=O)[O-])o1)C1COc2ccccc2O1 (centres undefined) 6.06%
O=C(N/N=C\c1ccc(O)c([N+](=O)[O-])c1)C1COc2ccccc2O1 (centres undefined) -12.2%
Cc1cc([N+](=O)[O-])cc(/C=N\NC(=O)C2COc3ccccc3O2)c1O (centres undefined) -5.46%
COc1cc(/C=N\NC(=O)C2COc3ccccc3O2)cc(OC)c1O (centres undefined) -4.27%
CC(C)[C@H](NC(=O)OCc1ccccc1)C(=O)OCC(=O)NC1(C#N)CCCC1 10.7%
CC1CCC/C(=N\NC(=O)Nc2ccccc2)C1 (centres undefined) 2.46%
COc1ccc2cc(C(=O)C3CCCN(C(=O)c4cnn(C(C)C)c4)C3)ccc2c1 (centres undefined) 2.9%
CN(CC(=O)Nc1ccc(F)cc1)C(=O)c1cccc(S(=O)(=O)N2CCN(c3ccccc3)CC2)c1 -1.79%
CC(C)(C)CN1CCN(CCCc2ccccc2)C(CCO)C1 (centres undefined) -4.44%
CCc1cc(CNC(=O)CC2C(=O)NCCN2Cc2c(F)cccc2Cl)on1 (centres undefined) -1.45%
Oc1ccc(/C=N/NC(=S)Nc2cccnc2)c(O)c1O 8.35%
Oc1ccc(/C=N/NC(=S)Nc2cccnc2)c(O)c1 29.1%
CCn1c(CNC(=O)C2CCCCC2)cc2cc(C)ccc21 -0.55%
COc1ccc(C(=O)C2CCCN(C(=O)C3CCOCC3)C2)c(C)c1 (centres undefined) 4.46%
C[n+]1cn(Cc2cc(Cl)ccc2OC(F)F)c2ccccc21 -3.69%
CCCCCc1ccc(OCCCC[n+]2cccc(C)c2)c(CCCCC)c1 3.26%
CCCCCc1ccc(OCCCC[n+]2ccccc2)c(CCCCC)c1 3.64%
CCCCCc1ccc(OCCCC[n+]2ccc(C)cc2)c(CCCCC)c1 15.8%
O=C1CC(C(=O)Nc2ccccc2)N=C(N2CCCCC2)N1 (centres undefined) 0.85%
OCC[C@H]1C[C@@H](O)[C@H](O)[C@]2(CCCCO2)O1 -4.87%
O=C(Cn1cc(SCc2cccc(Cl)c2)c2ccccc21)N1CCOCC1 -8.83%
CC(C)c1ccc(C2NC(=S)NC3=C2C(=O)CCC3)cc1 (centres undefined) 1.24%
CCOC(=O)/C=c1\s/c(=C\c2ccc(C(F)(F)F)cc2)c(=O)n1CC(=O)NCc1ccco1 -2.01%
CCn1cc(C(=O)O)c(=O)c2cnc(N3CCN(C(=S)Nc4ccc(F)cc4)CC3)nc21 -3.34%
S=C(NC1CC2CCC1C2)N1CCN(c2cccc(Cl)c2)CC1 (centres undefined) -2.31%
Cc1c(-n2cc(C(=O)O)c(=O)c3cc(F)c(N4CCCC(O)C4)c(F)c32)c(=O)n(-c2ccccc2)n1C (centres undefined) 2.04%
CCOC(=O)c1cn(-c2nc(-c3ccc(Cl)cc3)cs2)c2c(F)c(N3CC(C)OC(C)C3)c(F)cc2c1=O (centres undefined) 10.3%
CCn1cc(C(=O)O)c(=O)c2cnc(N3CCN(C(=S)Nc4ccccc4C(F)(F)F)CC3)nc21 3.15%
COC(=O)CC1C(=O)NCCN1C(=S)Nc1ccc(F)cc1 (centres undefined) 0.13%
O=S(=O)(c1ccc(F)c(F)c1F)N1CCN(C(=S)NC2CC3CCC2C3)CC1 (centres undefined) -4.07%
Cn1c(SCC2CCCCC2)nnc1-c1ccncc1 7.51%
CC(NC(=O)c1cc2cc(F)ccc2[nH]1)c1ccccc1 (centres undefined) 5.36%
COc1ccc(Cl)cc1NC(=O)C/C(C)=N/NC(=O)COc1ccc(C)cc1 4.2%
Cc1ccc(C(=O)OC(C)C(=O)NC2CCCCC2C)cc1S(=O)(=O)N1CCOCC1 (centres undefined) -5.67%
CCCCC(=O)N1CCN(c2nc3ccc(OCC)cc3s2)CC1 10.3%
CN1CCc2c(sc(NC(=O)C3CCCN3S(=O)(=O)c3ccc(Cl)s3)c2C(N)=O)C1 (centres undefined) -7.52%
CCOc1ccc(N(CC(=O)NCCc2ccccc2)C(=O)c2csnn2)cc1 2.07%
Cc1ccc(-n2nc3ccc(N)cc3n2)cc1Cl 0.05%
O=C(O)COCC(=O)NCc1nc(-c2ccc(C(F)(F)F)cc2)no1 -3.89%
CC1c2ccsc2CCN1S(=O)(=O)c1ccccc1 (centres undefined) 5.29%
COc1cc2c(cc1OC)C(COc1ccc([N+](=O)[O-])cc1)NCC2 (centres undefined) 5.02%
CC1CCN(c2c(NCC3CCC(C(=O)NCc4ccccc4)CC3)c(=O)c2=O)CC1 (centres undefined) -6.12%
CC1CCCN(C(=S)NCc2ccccc2)C1 (centres undefined) 4.83%
Cc1ccc(CCNS(=O)(=O)c2cc(Br)cnc2N)cc1 1.18%
CC1CCCCC1NC(=O)C1CCN(C(=O)c2sccc2-n2cccc2)CC1 (centres undefined) 6.9%
COC(=O)COC(=O)c1ccc(O)cc1 -6.41%
Cc1ccc(-c2nc(CS(=O)(=O)CC(=O)N3CCc4ccccc4C3)c(C)o2)cc1 8.69%
COc1ccc(-c2n(CC(=O)OC3CC(C)CCC3C(C)C)c3ccccc3[n+]2C)cc1 (centres undefined) -3.97%
CC1CCC(C(C)C)C(OC(=O)Cn2c(-c3ccc(Br)cc3)[n+](C)c3ccccc32)C1 (centres undefined) 10% and 1.48%
Cc1cccc(OCc2n(CC(=O)OC3CC(C)CCC3C(C)C)c3ccccc3[n+]2C)c1 (centres undefined) 15.1%
CC1CCC(C(C)C)C(OC(=O)Cn2c(-c3ccccc3)[n+](C)c3ccccc32)C1 (centres undefined) -8.38% and 13.1%
CC1CCC(C(C)C)C(OC(=O)Cn2c(-c3ccc(F)cc3)[n+](C)c3ccccc32)C1 (centres undefined) 4.57%
Cc1ccccc1OCc1n(CC(=O)OC2CC(C)CCC2C(C)C)c2ccccc2[n+]1C (centres undefined) 6.3%
COc1cccc(N2CCN(C(=O)CN(C)S(=O)(=O)c3ccc4c(c3)c(=O)n(C)c(=O)n4C)CC2)c1 3.8%
CCN(CC)c1ccc(NC(=O)CCNC(=O)c2ccco2)cc1 17.8%
COc1ccc(CNC(=O)COC(=O)CCOc2ccc(C)cc2)cc1OC -1.68%
CN(Cc1cn(C)c2ccccc12)C(=S)Nc1cc(F)cc(F)c1 -1.37%
COc1ccc(CCN2CC(C(=O)NCCc3ccccc3)CC2=O)cc1OC (centres undefined) 6.87%
CCN1CCN(C(=O)c2cnn3c(C(F)F)cc(-c4ccc(C)cc4)nc23)CC1 7.14%
COc1ccc(S(=O)(=O)N2CC(C)N(C(=O)N(C)C)C2C)cc1 (centres undefined) -6.03%
COc1ccc(-n2cnnc2SCC(=O)Nc2ccccc2F)cc1 -6.73%
CCOc1ccccc1NC(=O)CSc1nnc(CNC(=O)c2c(F)cccc2Cl)o1 1.66%
COc1ccc(NC(=O)COc2ccc(/C=N/n3c(C)nnc3C)cc2OC)cc1 -10.3%
COC(=O)Nc1ccc(S(=O)(=O)N2CCCCCC2)cc1 -7.01%
Cc1ccc(C)c(N(CC(=O)NC(C)C)C(=O)CCC(=O)Nc2ccccn2)c1 -3.9%
CO/N=C(\C(=O)N[C@@H]1C(=O)N2C(C(=O)O)=C(COC(N)=O)CS[C@H]12)c1ccco1 4.28%
COCC1=C(C(=O)OC(C)OC(=O)OC(C)C)N2C(=O)[C@@H](NC(=O)/C(=N\OC)c3csc(N)n3)[C@H]2SC1 (some centres undefined) -12.3%
O=S(=O)(N/N=C/c1ccc(N2CCOCC2)cc1)c1ccc(Br)cc1 -5.5%
Cc1nn2c(-c3ccccc3)ccnc2c1Br 0.66%
Cc1ccc(S(=O)(=O)/N=C2/C=C(C3C(=O)CC(C)(C)CC3=O)C(=O)c3ccccc32)cc1 8.77%
CCc1ccc(S(=O)(=O)/N=C2\C=CC(=O)c3ccccc32)cc1 3.04%
Cc1ccc(S(=O)(=O)/N=C2/C=C(Sc3ncn[nH]3)C(=O)c3ccccc32)c(C)c1 192%
CCc1ccc(S(=O)(=O)/N=C2\C=C(Nc3ccc(O)cc3)C(=O)c3ccccc32)cc1 15.4%
CCOC(=O)c1cn(Cc2ccccc2)c(C(=O)OC(C)(C)C)c1O 2.15%
CN(CC(=O)Nc1ccccc1Br)C(=O)c1ccc(COc2ccccc2)cc1 1.64%
O=C(O)c1cc2ccc3cccc4ccc(c1)c2c34 7.13%
Oc1cccc2cc3cccc(O)c3c(O)c12 5.42%
CC(=O)NC12CC3CC(C1)CC(C(=O)Nc1nccs1)(C3)C2 -6.86%
O=C(COc1ccc(Cl)cc1)Nc1ccc(C(=O)O)cc1NC(=O)COc1ccc(Cl)cc1 -0.41%
COc1cc(/C=C/C(=O)N(C)c2ccccc2C(=O)O)cc(OC)c1OC -9.48%
CC(C)Nc1cc(C(C)(C)C)nc2c(-c3ccccc3)cnn12 1.4%
CC(C)(C)c1cc(NCCCn2ccnc2)n2ncc(-c3ccccc3)c2n1 -5.57%
C[C@@H]1CN(Cc2nc(-c3cccs3)no2)C[C@H](C)O1 17.7%
COc1ccc(CC2NCCC3(O)CCCCC23)cc1 (centres undefined) -4.79%
CCOc1ccc(C(=O)Nc2ccc(C(=O)N3CCOCC3)cc2)c(OCC)c1 2.54%
CCCCC(CC)CNC(=O)C1CC=CCC1C(=O)O (centres undefined) -4.78%
